# USP17 block = blocks human USP17 ubiquitin-rhodamine cleavage | purified USP17, Ub-rhodamine cleavage fluorescence, 3 h | inhibition, % at 50 µM | actives 6.5% (n = 47,000)
# USP8 block = inhibitors of human USP8 deubiquitinase | actives 4.2% (n = 47,000) | inhibition, % at 20 µM | P40818 | purified USP8, Ub-rhodamine cleavage fluorescence, 30 min | AID 1645853
# USP28 block = blocks human USP28 ubiquitin-rhodamine cleavage | inhibition, % at 25 µM | actives 3% (n = 47,000) | Q96RU2 | purified USP28, Ub-rhodamine cleavage fluorescence, 30 min
# USP10 block = inhibitors of human USP10 deubiquitinase; actives 1.1% (n = 47,000); Q14694; inhibition, % at 20 µM; purified USP10, Ub-rhodamine fluorescence, 60 min
# USP30 inh = inhibitors of human USP30 deubiquitinase. inhibition, % at 25 µM. Q70CQ3. purified USP30, Ub-rhodamine cleavage fluorescence. actives 5.3% (n = 47,000)
# A number is an active result; - = inactive; . = no result given. The list is not random: actives were taken first. Their share in the collection is about 14%. No stated cut-off is given here; in the data, active means inhibition above about 30%; inactive means the rest.
SMILES,USP17 block,USP8 block,USP28 block,USP10 block,USP30 inh
O=C(/C=C/c1ccccc1)N1CCN(C2=NS(=O)(=O)c3ccccc32)CC1,-,-,-,-,79.8
CCc1nc(SCC(=O)Nc2cc(Cl)ccc2C)c2oc3ccccc3c2n1,54.2,-,-,-,68.2
COc1ccc(CNC(=O)C(C)Nc2cc(Cl)c(OC)cc2OC)cc1 (centres undefined),-,-,-,-,-
CCCCCCCC/C=C\CCCCCCCc1cc(O)cc(O)c1C(=O)O,-,-,-,-,-
Cc1ccc(C(=O)[C@H]2C(c3ccccc3OCC#N)=NO[C@]23C(=O)Nc2ccccc23)cc1,41.6,-,-,-,-
O=C(NCCc1ccco1)c1ccc(N2CCOc3ccccc32)s1,57.0,-,-,-,47.0
O=C(COc1ccc(S(=O)(=O)N2CCOCC2)cc1)N1CCC(Cc2ccccc2)CC1,-,-,57,-,-
CCOC(=O)c1c(-c2ccc(C)o2)csc1NC(=O)COC(=O)c1cc(=O)[nH]c2ccccc12,37,-,.,-,.
Cc1ccc(C)c(Cn2nnc3c(=O)[nH]c(C4CCN(C(=O)C5CCCC5)CC4)nc32)c1,-,-,-,-,-
CCOc1ccc(NC(=O)CCn2c(-c3ccc(OC)cc3)cc(C(C)=O)c2C)cc1,70,-,-,-,80
O=C(NC1CCS(=O)(=O)C1)c1sc2cc(F)ccc2c1Cl (centres undefined),-,-,-,-,-
Cc1cnc(C(=O)N2CC[C@@H]3Oc4ccccc4S(=O)(=O)N(C)[C@H]3CC2)cn1,-,-,-,-,-
Cn1c(N)c(C(=O)CSc2nnc(Cn3cnc4ccccc43)n2-c2ccccc2Cl)c(=O)n(C)c1=O,-,-,-,-,39
COc1cc(NC(=O)Cn2cc(C(=O)c3ccccc3)c(=O)c3cc(Cl)ccc32)cc(OC)c1,-,97.0,-,61.9,-
Cc1cccc(N2CCN(C(=O)CCn3c(=O)[nH]c4ccccc4c3=O)CC2)c1C,46,-,-,-,36
CN(C)CCNC(=O)c1ncn2c1CN(CC(=O)N(C)C)S(=O)(=O)c1ccccc1-2,-,-,-,-,-
O=C(NCC(c1cccnc1)N1CCc2ccccc2C1)C(=O)Nc1ccc2c(c1)OCO2 (centres undefined),75,-,-,-,-
CCOC(=O)N1CCN(C(=O)Cc2csc(NC(=O)c3ccc(=O)[nH]c3)n2)CC1,-,-,-,-,-
O=C(Nc1ccc2c(c1)OCCO2)C1=CCN(Cc2ccccc2F)CC1,-,-,40,-,-
CSc1ccc(NC(=O)C2CCCN(c3cnc4nccnc4c3)C2)cc1 (centres undefined),-,-,-,-,-
C/C=C1/C2=CCCN3C(=O)O[C@H]([C@H]1O)[C@H]23,72.2,-,69.1,-,-
O=c1[nH]c(CN2CCN(Cc3ccc4c(c3)OCO4)CC2)nc2cc(Cl)ccc12,-,-,-,-,-
COc1ccc(Cn2c(=O)[nH]c3cc(C(=O)NCCCN4CCN(c5cccc(Cl)c5)CC4)ccc3c2=O)cc1,51,83,-,60,46
Cc1ccc2c(c1)OCC(=O)N2Cc1nc(-c2ccccc2C)no1,-,-,-,-,-
Cc1ccccc1NC(=O)c1ccc(C23CC4CC(CC(C4)C2)C3)o1,-,-,-,-,-
SMILES,USP17 block,USP8 block,USP28 block,USP10 block,USP30 inh
O=C(NCC1CC1)[C@H]1C[C@@H]2CN(Cc3ccc(Cl)cc3)C[C@H]1O2,-,-,.,-,.
O=c1[nH]c2ccc(NCc3ccccc3OCc3ccc(Cl)cc3)cc2[nH]1,-,-,37,-,31
COc1ccccc1CNC(=O)c1cc(-c2ccccn2)n[nH]1,.,-,-,-,-
O=C(Cc1csc(-c2cccs2)n1)Nc1ccnn1Cc1cccs1,-,-,-,-,-
Cc1ccc2[nH]c(=O)c(CN(CC3CCCO3)S(=O)(=O)c3ccccc3)cc2c1 (centres undefined),52.9,-,-,-,36.5
COc1ccc(S(=O)(=O)N2CCC3(CC2)OC(=O)Nc2ccccc23)cc1,63.6,38.6,-,-,-
Cc1ccc(OCC(=O)NCc2ccc3c(c2)OCO3)c([N+](=O)[O-])n1,-,-,-,-,-
COc1cc(C2C3=C(CC(c4ccco4)CC3=O)Nc3ccccc3N2C(=O)c2ccccc2)cc(OC)c1OC (centres undefined),-,34,-,-,-
Cc1nc(-c2ccccc2)n(Cc2ccc(F)cc2)c(=O)c1CCO,.,-,32.6,-,-
Cc1ccc2[nH]cc(S(=O)(=O)c3ccc(C)c(F)c3)c(=O)c2c1,60,-,-,-,-
CC(=O)N[C@@]12CN(Cc3ccc(Cl)c(F)c3)CC[C@@H]1CN(C(C)=O)C2,-,-,-,-,-
Cc1cc(C)cc(NS(=O)(=O)c2cc3c4c(c2)CC(=O)N4CCC3)c1,-,-,-,-,-
Cc1ccc2[nH]c(=O)c(CN(CC3COCCO3)C(=O)Nc3ccccc3F)cc2c1 (centres undefined),-,-,-,-,37.5
CCC(=O)N1CCCC(Cc2cnc(-c3ncc(C)[nH]3)cn2)C1 (centres undefined),-,-,-,-,-
CCOc1ccccc1Nc1nc2ccccc2n2cnnc12,38.6,-,-,-,-
CC(=O)NC(Cc1ccc(F)cc1)C(=O)NC1CCN(c2c(Cc3ccccc3)c(C)nc3ncnn23)CC1 (centres undefined),-,-,-,-,-
CC(=O)N1CC(c2ccnc(Nc3cc(C(F)(F)F)ccn3)n2)C1,-,-,-,-,-
Cn1c(=O)[nH]c(=O)c2c1nc(NCCCO)n2CC(=O)c1ccccc1,-,-,-,-,40.2
CN(C)c1ccc(CN2CCOC[C@H]2c2ncc(-c3cccnc3)[nH]2)cc1,-,33,-,-,-
O=C(c1cn2ccccc2n1)N1CCCCC1c1nc2ccccc2s1 (centres undefined),-,-,-,-,-
COc1ccc(NC(=O)CC(c2ccco2)n2cccc2)c(OC)c1 (centres undefined),-,-,-,-,-
CNC1CCc2cc(OC)c(OC)c(OC)c2-c2ccc(N3CCN(c4ccccc4OC)CC3)c(=O)cc21 (centres undefined),-,-,-,-,-
Cc1ccc(C(=O)Nc2ccc(Cl)cn2)c(C)c1,-,-,-,-,-
Cc1cccc(C(=O)N[C@@H]2C(=O)Nc3c(c(C)nn3C)[C@H]2c2cccc(C(F)(F)F)c2)c1,-,-,-,-,-
CCOC(=O)c1cnc(Nc2cccc(CC)c2)c2ccccc12,-,-,-,-,-
SMILES,USP17 block,USP8 block,USP28 block,USP10 block,USP30 inh
O=C(COc1ccc(C2CCCCC2)cc1)Nc1ccc(-c2nn3cnnc3s2)cc1,71.6,33.2,44.9,34.6,65.8
Cc1ccc2[nH]c(=O)c(CN(CC3COCCO3)C(=O)Nc3ccccc3Cl)cc2c1 (centres undefined),.,-,-,-,-
Cc1c(C(=O)N2CCC(Cc3ccccc3)CC2)oc2c1C(=O)CCC2,-,-,-,-,33
Cn1cc(-c2ccccc2)cc1C(=O)NCCCN1CCOCC1,-,-,-,-,-
O=C(Cn1c(=O)n(Cc2ccc3c(c2)OCO3)c(=O)c2ncccc21)c1ccc(Cl)cc1,-,73,-,-,62
Cc1ccc(NC(=O)c2cc(-c3ccccn3)nc3c(Cl)cccc23)nc1,-,63,-,-,-
CCCCCCCc1cc(OC(=O)c2c(CCCCCCC)cc(O)cc2O[C@@H]2O[C@H](CO)[C@H](O)[C@H](O)[C@H]2O)cc(O)c1C(=O)O,102,99,100,100,108

# High-throughput results as filed in PubChem BioAssay.
